Growth data for eight molecules are collected here from PubChem BioAssay (NCI).

This is part of a sample that, as a whole, favours compounds with a hit. Of some 83,000 tested, about 20% had one in any assay.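 Assay: single dose, 48 h. Readout: percent growth (0 = no net growth; negative = cell death). Active: <10.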 A number with no mark means an inactive call. Calls of active or inactive are those of the source.

Among the test systems are HCT-15 colon; HT29 colon; SNB-75 CNS; SNB-19 CNS; U251 CNS; PC-3 prostate; SK-MEL-5 melanoma; UACC-62 melanoma; LOX IMVI melanoma; SK-MEL-28 melanoma; SK-MEL-2 melanoma; EKVX NSCLC; SN12C renal; UO-31 renal; TK-10 renal; ACHN renal; CAKI-1 renal; A498 renal; MOLT-4 leukemia; CCRF-CEM leukemia.
Assay in all cases: NCI-60 one-dose screen, 48 h (100 = growth as untreated, 0 = no growth, -100 = all killed)
Holding throughout (conditions): 10 µM unless noted

Take `COc1ccc(Nn2c(SCC(=O)Nc3nc(-c4ccc(Cl)cc4)cs3)nc(C)c2C)cc1`: the growth in the experiment on HCT-15 colon was 59.8%; with HT29 colon, 30.1%; in the experiment with SNB-75 CNS, 45.8%; in the experiment with SNB-19 CNS, 79.2%; with U251 CNS, 43.5%; in the experiment on PC-3 prostate, 35.7%. The growth was -21.5% (active) in the experiment with SK-MEL-5 melanoma; 49.5% in the experiment on UACC-62 melanoma; 38.9% with LOX IMVI melanoma; 86.8% with SK-MEL-28 melanoma; 90.5% with SK-MEL-2 melanoma; 41.9% with EKVX NSCLC. The growth with SN12C renal was 67.2%; in the experiment with UO-31 renal it was 39.4%; with TK-10 renal, 68.5%; in the experiment on ACHN renal, 52%; in the experiment on CAKI-1 renal it was 34.4%; in the experiment on A498 renal, 69.5%. Besides, the growth with MOLT-4 leukemia is 36.1%.

In the case of `COc1cccc(NC(=O)c2cccc(-c3cc(=O)c4c(OC)c(OC)c(OC)cc4o3)c2)c1`, the growth with HCT-15 colon is 54.7%; in the experiment on HT29 colon, 50.8%; with SNB-75 CNS it was 89.8%; in the experiment with SNB-19 CNS it was 82.5%; in the experiment on U251 CNS, 62.1%; in the experiment on PC-3 prostate, 57.1%. Moreover, the growth with SK-MEL-5 melanoma was 63.9%; in the experiment with UACC-62 melanoma, 62.1%; in the experiment with LOX IMVI melanoma, 49.9%; in the experiment with SK-MEL-28 melanoma it was 73.4%; in the experiment with SK-MEL-2 melanoma, 75.7%; in the experiment on EKVX NSCLC, 81.3%. Moreover, the growth is 62.3% in the experiment with SN12C renal; 31.6% in the experiment with UO-31 renal; 78.8% in the experiment with TK-10 renal; 62.5% with ACHN renal; 74.7% in the experiment with CAKI-1 renal; 40.5% in the experiment on CCRF-CEM leukemia. The growth with MOLT-4 leukemia was 48.5%.

In the case of `COc1cc(CNC(=O)CCCCC[P+](c2ccccc2)(c2ccccc2)c2ccccc2)c(OC)c2c1OCO2`, the growth in the experiment on HCT-15 colon was 99.8%; in the experiment with HT29 colon, 45.2%; with SNB-75 CNS it was 68.5%; in the experiment with SNB-19 CNS, 53.6%; in the experiment with U251 CNS, 63.7%; with PC-3 prostate, 63.2%. In addition, the growth is 84.3% in the experiment on SK-MEL-5 melanoma; 41.8% with UACC-62 melanoma; 61% with LOX IMVI melanoma; 42.1% in the experiment with SK-MEL-28 melanoma; 60.3% with SK-MEL-2 melanoma; 71.8% in the experiment on EKVX NSCLC. For the same molecule, the growth was 75.4% in the experiment on SN12C renal; 92.3% in the experiment on UO-31 renal; 84.3% in the experiment with TK-10 renal; 106% with ACHN renal; 89.4% in the experiment with CAKI-1 renal; 78.8% in the experiment on A498 renal. The growth in the experiment on MOLT-4 leukemia is 99.2%.

Take `COc1ccc(-c2nc3sccn3c2/C=C/C(=O)c2cc(OC)c(OC)c(OC)c2)cc1`: the growth was 40.2% in the experiment on HCT-15 colon; 46.9% in the experiment with HT29 colon; 37.2% with SNB-75 CNS; 59.9% with SNB-19 CNS; 43.1% in the experiment with U251 CNS; 32.2% in the experiment on PC-3 prostate. Further, the growth in the experiment on SK-MEL-5 melanoma was -10.9% (active); in the experiment on UACC-62 melanoma, 46.6%; in the experiment on LOX IMVI melanoma, 41.4%; in the experiment with SK-MEL-28 melanoma, 84.2%; in the experiment on SK-MEL-2 melanoma, 43.9%; in the experiment with EKVX NSCLC, 60%. The growth with SN12C renal was 62.5%; in the experiment on UO-31 renal it was 17.6%; in the experiment on TK-10 renal it was 82.7%; in the experiment on ACHN renal it was 55.7%; in the experiment on CAKI-1 renal, 42.4%; in the experiment on A498 renal it was 84.9%. Moreover, the growth with MOLT-4 leukemia is 29.8%.

On to `CN1CCCC1=Nc1ccccc1`, for which the growth with HCT-15 colon was 111%; in the experiment on HT29 colon, 98.1%; in the experiment with SNB-75 CNS it was 80%; with SNB-19 CNS, 107%; with U251 CNS, 94.7%; in the experiment with PC-3 prostate it was 96.9%. Also, the growth in the experiment on SK-MEL-5 melanoma was 104%; in the experiment with UACC-62 melanoma, 91.4%; with LOX IMVI melanoma, 96.6%; in the experiment with SK-MEL-28 melanoma, 96.6%; with SK-MEL-2 melanoma, 114%; with EKVX NSCLC, 103%. Besides, the growth is 95.5% in the experiment with SN12C renal; 92.2% in the experiment on UO-31 renal; 107% with TK-10 renal; 115% in the experiment on ACHN renal; 94.6% with CAKI-1 renal; 105% in the experiment on CCRF-CEM leukemia. The growth with MOLT-4 leukemia was 101%.

For the molecule `COc1ccc(/C=C/C(=O)c2ccc(OC)c(OC)c2)cc1O`, the growth in the experiment with HCT-15 colon is 56.5%; with HT29 colon, 63.8%; in the experiment on SNB-75 CNS it was 86.1%; in the experiment with SNB-19 CNS, 82.1%; in the experiment with U251 CNS it was 25.4%; with PC-3 prostate it was 82.4%. In addition, the growth with SK-MEL-5 melanoma was 77.2%; with UACC-62 melanoma, 87.1%; with LOX IMVI melanoma, 65.5%; in the experiment with SK-MEL-28 melanoma, 101%; in the experiment on SK-MEL-2 melanoma it was 99.9%; in the experiment with EKVX NSCLC it was 87.4%. Besides, the growth in the experiment with SN12C renal was 73.8%; with UO-31 renal, 63.9%; with TK-10 renal, 83.8%; with ACHN renal, 86%; in the experiment with CAKI-1 renal it was 62.9%; in the experiment with CCRF-CEM leukemia, 62.5%. Also, the growth in the experiment on MOLT-4 leukemia was 67.2%.

As for `CNC(=O)NCC1OC(n2cnc3c(NC(=O)Nc4ccccc4)ncnc32)C(O[Si](C)(C)C(C)(C)C)C1O[Si](C)(C)C(C)(C)C` (stereo unspecified), the growth in the experiment on HCT-15 colon was 21.3%; with HT29 colon, -67.7% (active); with SNB-75 CNS it was 45.8%; with SNB-19 CNS it was 76.1%; in the experiment with U251 CNS it was 17.2%; with PC-3 prostate, 7.78% (active). Besides, the growth was 48.2% in the experiment with SK-MEL-5 melanoma; 41.9% in the experiment on UACC-62 melanoma; 13.3% in the experiment on LOX IMVI melanoma; 60% in the experiment on SK-MEL-28 melanoma; 56.7% with SK-MEL-2 melanoma; 23.4% with EKVX NSCLC. Moreover, the growth in the experiment with SN12C renal is -79.3% (active); in the experiment with UO-31 renal, 48.3%; with TK-10 renal, 34.2%; in the experiment with ACHN renal, 20.5%; in the experiment on CAKI-1 renal, 59.5%; with CCRF-CEM leukemia it was 42.6%. In addition, the growth in the experiment on MOLT-4 leukemia was 24.1%.

For the molecule `CC(=O)N1c2ccccc2NC2=C(C(=O)N(C)C2(C)C)C1C` (stereo unspecified), the growth is 93.8% in the experiment on HCT-15 colon; 25.2% in the experiment on HT29 colon; -3.29% (active) in the experiment with SNB-75 CNS; 39.9% in the experiment with SNB-19 CNS; 18.1% in the experiment with U251 CNS; 36.4% in the experiment on PC-3 prostate. Also, the growth in the experiment with SK-MEL-5 melanoma was 27.5%; with UACC-62 melanoma it was 32.3%; with LOX IMVI melanoma, 37.5%; with SK-MEL-28 melanoma, 56%; in the experiment with SK-MEL-2 melanoma, 8.92% (active); with EKVX NSCLC, 61.5%. The growth in the experiment on SN12C renal was 40.7%; in the experiment with UO-31 renal, 82%; with TK-10 renal, 87.1%; in the experiment on ACHN renal, 97%; with CAKI-1 renal, 71.9%; in the experiment with CCRF-CEM leukemia, 20.7%.
